IDE exosite FP: exo-site inhibitors of human insulin-degrading enzyme | P14735 | purified IDE, FL-6b probe fluorescence polarization; hits give low values | z-score at 20 µM | 6.3% of 17,000 active | AID 1259349;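 active = z-score of -3 or lower, meaning strong loss of probe binding signal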;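 note: His-tagged human IDE residues 42-1019 made in E. coli with 30 nM FL-6b probe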
Target sequence (P14735 42-1019 limits assumed): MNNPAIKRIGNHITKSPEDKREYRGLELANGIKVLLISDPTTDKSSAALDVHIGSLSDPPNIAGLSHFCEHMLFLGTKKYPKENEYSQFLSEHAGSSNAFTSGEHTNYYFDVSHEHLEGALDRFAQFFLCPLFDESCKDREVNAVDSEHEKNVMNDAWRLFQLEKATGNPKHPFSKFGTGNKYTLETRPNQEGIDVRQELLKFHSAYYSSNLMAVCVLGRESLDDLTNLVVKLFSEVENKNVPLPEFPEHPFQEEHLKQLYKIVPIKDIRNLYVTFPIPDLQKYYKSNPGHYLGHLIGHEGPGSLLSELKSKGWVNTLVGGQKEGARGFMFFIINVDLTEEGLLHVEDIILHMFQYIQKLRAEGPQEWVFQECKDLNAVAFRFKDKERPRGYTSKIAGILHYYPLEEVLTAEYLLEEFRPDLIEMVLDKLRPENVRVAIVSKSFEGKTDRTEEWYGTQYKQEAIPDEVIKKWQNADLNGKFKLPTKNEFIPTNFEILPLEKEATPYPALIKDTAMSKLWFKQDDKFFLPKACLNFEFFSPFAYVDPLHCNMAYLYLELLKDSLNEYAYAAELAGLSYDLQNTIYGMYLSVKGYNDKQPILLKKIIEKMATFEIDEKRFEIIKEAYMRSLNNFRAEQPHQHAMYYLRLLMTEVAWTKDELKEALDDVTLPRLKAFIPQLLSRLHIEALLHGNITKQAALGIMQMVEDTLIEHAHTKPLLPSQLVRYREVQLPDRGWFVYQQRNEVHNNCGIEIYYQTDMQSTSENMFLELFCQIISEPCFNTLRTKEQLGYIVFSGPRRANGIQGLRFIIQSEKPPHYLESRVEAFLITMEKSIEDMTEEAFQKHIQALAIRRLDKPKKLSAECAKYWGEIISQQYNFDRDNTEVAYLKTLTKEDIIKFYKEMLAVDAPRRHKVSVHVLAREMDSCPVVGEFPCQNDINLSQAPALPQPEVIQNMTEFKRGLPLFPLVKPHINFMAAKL
An asterisk follows results filed as active. The entries come from a sample that favours hits as a whole.

SMILES	IDE exosite FP
CCCC#Cc1ccc([C@H]2[C@@H](CO)N(S(=O)(=O)c3cccc(F)c3)[C@H]2C#N)cc1	5.47
CN(C)CC#Cc1ccc([C@@H]2[C@H](CO)N3C(=O)CN(C(=O)c4cccc(F)c4)C[C@@H]23)cc1	1.2
COc1ccccc1-c1ccc([C@@H]2[C@@H](C#N)N(C(=O)C3CCOCC3)[C@H]2CO)cc1	-9.78*
COc1ccc(-c2ccc([C@H]3[C@@H](CO)N4C(=O)CN(C(=O)NC(C)C)C[C@H]34)cc2)cc1	-0.408
Cc1ccccc1-c1ccc([C@@H]2[C@@H](CO)N3C(=O)CN(S(C)(=O)=O)C[C@H]23)cc1	-1.54
CN1c2ccc(Br)cc2[C@@H]2[C@@H](CCN2C(=O)Nc2cccc(F)c2)[C@@H]1CO	-0.6
CC(C)CC#Cc1ccc([C@@H]2[C@@H](CO)N3C(=O)CN(C(=O)Nc4cc(F)ccc4F)C[C@@H]23)cc1	-0.649
COc1ccccc1C#Cc1ccc([C@@H]2[C@@H](C#N)N(C(=O)C3CCC3)[C@@H]2CO)cc1	-4.63*
CCCNC(=O)N1CC(=O)N2[C@@H](CO)[C@H](c3ccc(-c4ccc(F)cc4)cc3)[C@@H]2C1	-2.7
O=C(C1CCC1)N1CCCCN2[C@H](C1)[C@H](c1ccc(-c3ccncc3)cc1)[C@@H]2CO	-0.116
Cc1ccccc1-c1ccc([C@H]2[C@@H](CO)N3CCCCN(C(=O)NC4CCCC4)C[C@H]23)cc1	-17.3*
O=C(Nc1ccc(F)cc1)N1CCCCN2[C@H](CO)[C@H](c3ccc(C#CC4CC4)cc3)[C@@H]2C1	0.79
CN(C)CC#Cc1ccc([C@H]2[C@@H](CO)N3CCCCN(S(=O)(=O)c4ccccc4F)C[C@@H]23)cc1	-0.281
COCC(=O)N(C[C@@H]1N[C@@H](CO)[C@@H]1c1ccc(C2=CCCCC2)cc1)C(C)C	3.86
CS(=O)(=O)N1CCCCN2[C@H](C1)[C@@H](c1ccc(C#Cc3ccccn3)cc1)[C@@H]2CO	-3.32*
CC(=O)NC[C@@H]1[C@@H](c2ccc(C3=CCCC3)cc2)[C@@H](CO)N1C(=O)C1CCC1	1.11
OC[C@@H]1[C@@H](c2ccc(-c3ccccc3F)cc2)[C@H]2CN(Cc3ccncc3)CCCCN12	4.1
COc1ccc2c3c([nH]c2c1)[C@H](CO)N(Cc1cccc(F)c1)CC31CCN(C(C)=O)CC1	-6.64*
N#C[C@@H]1[C@@H](c2ccccc2C2=CCCCC2)[C@H](CO)N1C(=O)C1CCOCC1	0.408
COc1cccc(S(=O)(=O)N2CCCCN3[C@H](CO)[C@H](c4ccc(C5=CCCCC5)cc4)[C@H]3C2)c1	4.19
OC[C@H]1[C@H](c2ccc(C#Cc3ccccc3)cc2)[C@@H]2CN(Cc3cncnc3)CCCCN12	-4.48*
CCCN1C[C@H](C)[C@@H](OC)CN(C)C(=O)c2cc(NC(=O)Nc3cccc(F)c3)ccc2OC[C@H]1C	-0.649
COc1ccc(S(=O)(=O)N(C)C[C@@H]2OCCCC[C@H](C)Oc3ccc(NC(=O)Cc4ccccc4)cc3C(=O)N([C@H](C)CO)C[C@@H]2C)cc1	1.23
O=C(c1ccc(F)cc1)N1CC(=O)N2[C@H](CO)[C@H](c3ccc(C#CC4CC4)cc3)[C@H]2C1	0.0685
CCCC#Cc1ccc([C@@H]2[C@@H](CO)N3CCCCN(S(=O)(=O)CC)C[C@@H]23)cc1	-2.08
SMILES	IDE exosite FP
Cc1ccccc1-c1ccc([C@H]2[C@H]3CN(CC4CCOCC4)CCCCN3[C@H]2CO)cc1	-6.86*
O=C(Cc1ccccn1)N1CC(=O)N2[C@H](C1)[C@H](c1ccc(-c3ccccc3)cc1)[C@@H]2CO	-1.51
O=C(C[C@@H]1CC[C@@H]2[C@H](COC[C@@H](O)CN2C(=O)c2cnccn2)O1)N1CCN(c2ccccc2)CC1	2.07
O=C1CN(S(=O)(=O)c2ccccc2)C[C@H]2[C@@H](c3ccc(C#Cc4ccccc4)cc3)[C@H](CO)N12	2.42
COc1cccc(C#Cc2ccc([C@H]3[C@H]4CN(C(=O)Cc5cccnc5)CC(=O)N4[C@H]3CO)cc2)c1	-4.07*
CO[C@@H]1CN(C)C(=O)c2cc(NC(=O)NC3CCCCC3)ccc2OC[C@H](C)N(CC2CCOCC2)C[C@@H]1C	-0.598
CCC(=O)N1CC2(CCN(Cc3ccc(Cl)cc3)CC2)c2c(n(C)c3cc(OC)ccc23)[C@H]1CO	-1.17
C[C@H]1CN([C@@H](C)CO)C(=O)c2cc(C3=CCCCC3)cnc2O[C@H]1CN(C)S(=O)(=O)c1cn(C)cn1	-0.886
CC(=O)NC[C@@H]1[C@@H](c2ccc(-c3cccnc3)cc2)[C@@H](CO)N1C(=O)CC1CC1	-0.397
CC(=O)N1CC[C@@H]2[C@H](CO)Nc3ccc(-c4ccccc4)cc3[C@@H]21	2.06
COc1ccc(-c2ccc([C@H]3[C@@H](CO)N4C(=O)CN(C(=O)C5CCCC5)C[C@@H]34)cc2)cc1	-2.51
CC(C)NC(=O)N1CCCCN2[C@H](C1)[C@@H](c1ccc(C#Cc3ccccc3F)cc1)[C@@H]2CO	-5.23*
CCCC#Cc1ccc([C@@H]2[C@@H](CO)N3CCCCN(Cc4cccnc4)C[C@@H]23)cc1	3.06
OC[C@H]1[C@@H](c2ccc(-c3ccccc3F)cc2)[C@H]2CN(Cc3cccnc3)CCCCN21	2.53
O=C(C[C@H]1CC[C@H]2[C@@H](COC[C@@H](O)CN2Cc2ccc(F)cc2)O1)NCCc1ccccc1	-0.508
CCCNC(=O)N1CC(=O)N2[C@H](CO)[C@@H](c3ccc(-c4ccc(C)cc4)cc3)[C@H]2C1	-3.06*
CC(C)C#Cc1ccc([C@@H]2[C@@H](CO)N3C(=O)CN(C(=O)Cc4cccnc4)C[C@H]23)cc1	4.88
CC(C)NC(=O)N1CCCCN2[C@H](C1)[C@H](c1ccc(C#Cc3ccccc3F)cc1)[C@@H]2CO	-9.59*
COc1cccc(-c2ccc([C@H]3[C@@H](CO)N4CCCCN(Cc5cncnc5)C[C@@H]34)cc2)c1	-2.69
COCC(=O)N1CC(=O)N2[C@H](C1)[C@H](c1ccc(-c3ccccc3)cc1)[C@@H]2CO	3.69
O=C(c1cccc(F)c1)N1CCCCN2[C@H](CO)[C@@H](c3ccc(/C=C/c4ccccc4)cc3)[C@@H]2C1	2.39
CCC(=O)N1[C@H](CO)[C@H](c2ccc(-c3cccc(OC)c3)cc2)[C@H]1CNC(C)=O	1.15
CCCNC(=O)[C@@H]1[C@@H](CO)[C@@H]2Cn3c(ccc(C4=CCCC4)c3=O)[C@@H]2N1C(=O)c1cnccn1	0.309
CO[C@H](CN(C)S(=O)(=O)c1ccc(C)cc1)[C@@H](C)CN([C@H](C)CO)S(=O)(=O)c1cccc(Cl)c1	1.8
N#C[C@H]1[C@H](c2ccc(C#Cc3ccccc3F)cc2)[C@@H](CO)N1C(=O)C1CCC1	3.66
SMILES	IDE exosite FP
CC(=O)NC[C@H]1[C@H](c2ccc(-c3ccccc3)cc2)[C@@H](CO)N1C(=O)C1CC1	3.17
O=C(Nc1ccc2c(c1)[C@H]1C[C@@H](CC(=O)N3CCCCC3)O[C@H](CO)[C@H]1O2)NC1CCCCC1	-0.211
O=C(C1CCOCC1)N1CC2(C1)[C@H](c1ccccc1)[C@@H](CO)N2Cc1ccccc1F	1.35
O=C(CCN1CCCCC1)NCC[C@H]1CC[C@@H](NS(=O)(=O)c2cccc(Cl)c2)[C@H](CO)O1	-0.58
O=C(NC[C@@H]1N[C@@H](CO)[C@@H]1c1ccc(-c2ccccc2F)cc1)c1ccccn1	-4.54*
N#C[C@H]1N[C@@H](CO)[C@H]1c1ccc(C#Cc2ccccc2F)cc1	-3.96*
C[C@@H]1CN([C@H](C)CO)C(=O)c2ccccc2-c2ccccc2CO[C@@H]1CN(C)S(=O)(=O)c1cccc(C#N)c1	-0.39
CC(C)C#Cc1ccc([C@H]2[C@H](CO)N3C(=O)CN(C(=O)c4ccc5c(c4)OCO5)C[C@@H]23)cc1	-1.34

Screening data from PubChem BioAssay.
